# Compound activity from PubChem BioAssay.
# ELG1 genotox = inducers of genotoxicity in HEK293T ELG1-luciferase cells | HEK293T ELG1-luciferase reporter, luminescence, 16 h | Potency, µM (top dose mostly 46 µM), actives largely listed as activators | 330,000 tested, 1.3% active | AID 504466; also: nearly all actives have a fitted effect of over 60% in size
#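 ELG1-luciferase HEK293T cells, 2,000/well; compound pinned in; 16 hr, 37 °C, 5% CO2; ONE-Glo, 30 min RT; luminescence on CCD imager.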
# AT treatment = potential ataxia-telangiectasia treatment; F2112 A-T fibroblasts, KAP-1 phosphorylation AlphaLISA; neocarzinostatin DNA damage 30 min before lysis; Potency, µM (titrated, usually from 57.5 µM), usual class: activators; 320,000 tested, 0.19% active; AID 485349; also: nearly all actives have a fitted effect of over 45% in size
#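 hTERT-immortalized A-T patient fibroblasts (F2112), 500 cells/well in OPTI-MEM, 1% FBS, got compounds for 60 min, then NCS for 30 min at 37C. Lysates were then assayed for phospho-KAP-1 by AlphaLISA (anti-pKAP1 donor, anti-KAP1 acceptor beads), 6 hr at 25C.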
# ELG1 repair inh = blocks ELG1-dependent DNA repair in HEK293T cells; HEK293T ELG1-luciferase reporter, luminescence, 16 h; DNA damage induced by 5-fluorouridine; Potency, µM (titrated, usually from 46.1 µM), hits mostly inhibitors; 330,000 tested, 2.3% active; AID 504467; also: nearly all actives have a fitted effect of over 55% in size
#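 HEK293T cells expressing luciferase-tagged ELG1 (2,000/well) received 5-Fluorouridine plus compound or DMSO for 16 hr at 37 °C. Luciferase was read by ONE-Glo luminescence after 30 min at room temperature.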
# SW480 rereplic = inducers of DNA re-replication in SW480 colon cancer cells. SW480 DNA re-replication, Hoechst DNA content imaging, 48 h. Potency, µM (series often up to 46.1 µM), usual class: activators. 340,000 tested, 1.8% active. AID 624297; also: nearly all actives have a fitted effect of over 55% in size
#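 Hoechst fluorescence of nuclei (405 nm excitation, 500-530 nm emission) measured by plate-scanning imager after 48 hr compound exposure at 37 C; re-replication scored as increased number of nuclei with elevated intensity.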
# MCF10A rerep = induces DNA re-replication in MCF 10a normal breast cells; MCF 10A DNA re-replication, Hoechst nuclear intensity, 48 h; Potency, µM (titrated, usually from 46.1 µM), usual class: activators; 350,000 tested, 2.9% active; AID 624296; also: nearly all actives have a fitted effect of over 50% in size
# p53 reactivator = re-activators of mutant p53. H1299 p53-A138V BP100-luciferase reporter, luminescence, 24 h. Potency, µM (series often up to 92.2 µM), most hits filed as activators. 320,000 tested, 0.063% active. AID 504706; also: nearly all actives have a fitted effect of over 45% in size
#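 H1299 (p53-null), stable ts p53-A138V + BP100-Luc; 1000 cells/well, Opti-MEM/10% FBS; cpd 4 pt, 1:5; 24 h, 37 deg C, 5% CO2; detection reagent 10 min RT; luminescence.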
# Numbers stand for hits; . = inactive; ? = inconclusive; / = no result given; [ ] = remark or other dose. Hits are enriched below; roughly 7.1% of the tested compounds scored in any of these assays. Calls follow the shape of the dose curve; as a rule, active = well fitted curve in the direction sought with a large enough effect; inconclusive = small, poorly fitted or top-dose-only effect, or another doubt; inactive = no such curve, though single readings can be large; an effect the other way counts as inactive or inconclusive.
SMILES,ELG1 genotox,AT treatment,ELG1 repair inh,SW480 rereplic,MCF10A rerep,p53 reactivator
COC(=O)c1c(N2C(=O)[C@H]3[C@@H](C2=O)[C@]2(C(=O)Nc4c(C)cccc42)N2CCC[C@@H]32)sc(C)c1C,.,.,16µM,?,?,.
C=CCOc1ccc(C2C(C#N)=C(N)N(Nc3ccccc3)C3=C2C(=O)CCC3)cc1OC (configuration not stated),.,.,.,?,23.1µM,.
COc1ccc(CCN2CCCC(CN(C)Cc3cc(OC)ccc3OC)C2)cc1 (configuration not stated),.,.,.,.,0.65µM,.
CN(CC(=O)Nc1cccc(S(=O)(=O)N2CCCC2)c1)CC(=O)Nc1ccc(Cl)c(C(F)(F)F)c1,.,.,14.6µM,?,?,.
Nc1c(C(=O)N/N=C/c2cccnc2)oc2nc(-c3ccccc3)cc(-c3ccco3)c12,.,.,7.3µM,?,18µM,.
COc1cccc(NC(=O)CCC(=O)N2CC(C)Oc3ccc(C)cc32)c1 (configuration not stated),.,.,.,.,.,/
O=C(/C=C/c1ccccc1)c1cc(Br)ccc(=O)c1O,.,.,?,?,?,?
CC(C)Cn1nc(NS(=O)(=O)c2cccc3nonc23)c2cc3ccccc3nc21,.,.,.,.,.,.
COCCCn1[nH]c2c3c(ccc2c1=O)C(=O)c1ccccc1C3=O,.,.,26µM,?,?,?
CC1CCN(C(=O)c2cc3ccccc3o2)CC1,13µM,.,?,?,.[9.22 µM],?
CCOC(CCn1c(SCC(=O)NC2CCCC2)nc2ccccc2c1=O)OCC,.,.,.,.,.,.
Clc1nc(-c2cccnc2)nc2scc(-c3ccccc3)c12,?,.,?,12µM,16µM,.
CN1CCN(c2ccc(C(=O)c3ccc(F)cc3)cc2)CC1,13µM,.,?,.,?,?
CN(Cc1ccccc1)C(=O)c1[nH]cnc1C(=O)Nc1ccon1,.,.,.,.,.,.
Cc1ccc(NC(=O)CNc2cccc(Br)c2)cc1S(=O)(=O)N1CCOCC1,.,.,23.1µM,.,.,.
CCCOc1ccc(Cn2c(=O)oc3ccc(C)cc32)cc1,.,.,.,.,.,.
O=C(NN1C(=O)NC2(CCCCC2)C1=O)c1ccc(Cl)s1,.,.,.,.,.,.
COc1ccc2nc(-c3ccccc3)cc(C(=O)OCC(=O)N3CCCCC3)c2c1,.,.,?,21µM,.,.
COCCCn1c(=NC(=O)c2ccncc2)c(C#N)cc2c(=O)n3cccc(C)c3nc21,.,.,.,?,.[0.0737 µM],.
CN(CC(=O)Nc1cccc(F)c1)C(=O)c1cccnc1Sc1ccccc1Cl,.,.,?,.,.,.
COC(CN(C)C(=O)c1ccc2c(c1)NC(=O)c1ccccc1S2)OC,.,.,.,.,.,.
O=C(NCc1ccc(Cl)cc1)C(=O)NCC1OCCCN1S(=O)(=O)c1cccs1 (configuration not stated),.,.,?,.,.,.
CC(C)CNS(=O)(=O)c1ccc(CCC(=O)N2CCN(Cc3ccc4c(c3)OCO4)CC2)cc1,.,.,9.2µM,.,?,.
C=C(C)COc1ccc(-c2[nH]ncc2-c2ccccc2OC)c(O)c1,.,.,?,?,15µM,.
CC(=O)c1ccc(N2CCN(C(=O)C3CCN(S(=O)(=O)Cc4ccccc4)CC3)CC2)cc1,.,.,18µM,.,.,?
SMILES,ELG1 genotox,AT treatment,ELG1 repair inh,SW480 rereplic,MCF10A rerep,p53 reactivator
COc1ccc2cc(CN(CC3CCCO3)C(=S)Nc3ccccc3)c(=O)[nH]c2c1 (configuration not stated),.,.,8.2µM,16µM,13µM,.
COc1cc(/C=C2\CCn3c2nc2cc(C(=O)O)ccc2c3=O)ccc1OC(F)F,.,.,.,.,?,.
Cc1nc2nc(C)c(NS(=O)(=O)c3ccc(CC(C)C)cc3)c(=O)n2[nH]1,.,.,.,.,.,.
CCc1ccc(N=C2NC(=O)/C(=C/c3cc(Br)c(OCC(=O)O)c(OC)c3)S2)cc1,.,.,.,.[1.84 µM],?,/
COc1ccc(CCNC(=O)c2cc(-c3ccccn3)nc3ccccc23)cc1,.,.,?,.,.,.
CCCCCc1ccc(OCCC[n+]2ccccc2)c(CCCCC)c1,.,.,?,.,?,.
Cc1ccc(O)c(-c2cc(C(=O)Nc3ccc(S(=O)(=O)Nc4nc(C)cc(C)n4)cc3)[nH]n2)c1,.,.,.,.,.,.
O=C(N/N=C/c1cccc2ccccc12)c1ccncc1,.,.,.,.,.,.
CCCCCCCCCCCC[n+]1ccc2ccccc2c1,/,/,/,?,.,/
CCOc1ccccc1C(=O)NCC(=O)N1CCC(C)CC1,.,.,?,.,.,.
O=C(COC(=O)c1n[nH]c(=O)c2ccccc12)Nc1cccc(S(=O)(=O)N2CCOCC2)c1,/,/,/,.,.,/
CC1(C)Cc2c(c(-c3ccccc3Cl)[nH]c(=O)c2C#N)CO1,.,.,.,.,.,.
Cc1ccc(-n2c(SCC(=O)N(C)C3CCS(=O)(=O)C3)nc3ccccc3c2=O)c(C)c1 (configuration not stated),.,.,?,.,.,.
CCCCc1ccc(NS(=O)(=O)c2cccc(C(=O)N3CCNC(=O)C3)c2)cc1,.,.,.,.,.,.
CC(=NO)c1ccc2c(c1)Cc1cc([N+](=O)[O-])ccc1-2,/,/,/,.,.,/
CCN(CC)CC(=O)Nc1ccc(/C(C)=N/NC2=NCCN2)cc1,.,.,.,18.4µM,23.1µM,.
O=C(CNC(=O)c1ccc(Br)o1)NCC(=O)OCc1ccccc1,.,.,.,.,.,.
